PubChem BioAssay (NCATS)
A number with no mark means an inactive call. Results filed as inconclusive are left out. A call without a number means that no potency is given here. Active and inactive are the calls of the source. The call rests on the fitted dose curve; in most records, active means well fitted curve in the direction sought with a large enough effect; inconclusive means small, poorly fitted or top-dose-only effect, or another doubt; inactive means no such curve, though single readings can be large; an effect the other way counts as inactive or inconclusive.

Key:
[1] = biological target: Glutathione peroxidase 1 (Homo sapiens) (UniProt P07203); assay: Primary qHTS Assay for Inhibitors of Recombinant Selenoprotein Glutathione Peroxidase 1 (GPX1) (AID 1845191); details: recombinant GPX1, GR-coupled NADPH fluorescence, 15 min; series mostly up to 48.8 µM; further: nearly all actives have a fitted effect of over 65% in size; further: potency means the concentration at half of the fitted maximal effect
Procedure, shortened: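 10 nM GPX1 + cpd, 30 min RT; start w/ 1 mM GSH, 0.5 mM cumene hydroperoxide, 0.5 mM NADPH, 100 nM GR, 0.01% BSA; buffer 50 mM Tris-HCl pH 7.5, 2 mM EDTA, 150 mM NaCl; Fl 340/450, 0 & 15 min.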

[2] = biological target: Phospholipid hydroperoxide glutathione peroxidase GPX4 (Homo sapiens) (UniProt P36969); assay: Primary qHTS Assay for Inhibitors of Recombinant Selenoprotein Glutathione Peroxidase 4 (GPX4) (AID 1845192); details: recombinant GPX4, GR-coupled NADPH fluorescence, 15 min; series mostly up to 50 µM; further: nearly all actives have a fitted effect of over 65% in size
Procedure, shortened: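 NADPH consumption, followed by fluorescence at 340/450 nm between 0 and 15 min, reports GPX4 activity via coupled glutathione reductase (100 nM). Enzyme 200 nM was pre-exposed to compound 30 min; 0.5 mM cumene hydroperoxide and 1 mM GSH served as substrates.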

[3] = biological target: Luciferin 4-monooxygenase (Photinus pyralis) (UniProt P08659); assay: Primary firefly luciferase (FLuc) qHTS assay for identification of artifact compounds. (AID 1845220); details: purified firefly luciferase, luminescence, 5 min; series mostly up to 54.1 µM; further: nearly all actives have a fitted effect of over 60% in size
Procedure, shortened: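 Cell-free, 1536-well qHTS. Buffer pH 7.6 with 0.01% Tween-20 and 0.05% BSA; 10 uM D-luciferin, 10 uM ATP; 10 nM P. pyralis luciferase; luminescence after 5 min.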

[4] = Primary fluorescence-based thiol-reactive (MSTI) qHTS assay for identification of artifact compounds. (AID 1845221); details: MSTI thiol-reactivity probe, 1 h; series mostly up to 53.8 µM; further: nearly all actives have a fitted effect of over 65% in size; further: potency means the concentration at half of the fitted maximal effect;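 on activity change, negative = thiol reactive: thiol-reactive compounds lower the probe fluorescence signal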
Procedure, shortened: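 First, 4 uM MSTI in 2% DMSO/PBS pH 7.4 was dispensed; next, compounds were added; then plates sat 1 h at room temperature without light. Finally, emission at 598 nm was recorded.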

[5] = system: Nanoluciferase (engineered Oplophorus gracilirostris luciferase); assay: Primary Nanoluciferase (NLuc) qHTS assay for identification of artifact compounds. (AID 1845222); details: NLuc-conditioned medium, Nano-Glo luminescence, 5 min; series mostly up to 54.1 µM
Procedure, shortened: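 Compounds are pinned into diluted (1:55) conditioned medium of NLuc-expressing S16 cells and held 15 min at room temperature protected from light. Nano-Glo substrate follows, and luminescence is read 5 min later.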

[6] = Primary redox qHTS assay for identification of artifact compounds. (AID 1845223); details: Amplex Red/HRP redox cycling with DTT, fluorescence; series mostly up to 53.8 µM
Procedure, shortened: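 Amplex Red (25 uM) and HRP (250 mU/mL) in HBSS, with compounds for 15 min, then 250 uM DTT for 30 min, room temperature, dark. Fluorescence 525/598 nm read; normalized to DMSO and 10 uM DA3003; Hill fit.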

Sequence of Glutathione peroxidase 1 (Homo sapiens) (P07203 whole entry, looked up): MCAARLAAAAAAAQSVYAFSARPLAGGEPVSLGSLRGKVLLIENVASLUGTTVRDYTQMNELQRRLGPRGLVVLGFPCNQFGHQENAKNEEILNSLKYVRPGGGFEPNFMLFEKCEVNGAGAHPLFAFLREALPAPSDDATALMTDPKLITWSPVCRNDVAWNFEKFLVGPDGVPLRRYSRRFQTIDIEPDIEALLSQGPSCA
Sequence of Phospholipid hydroperoxide glutathione peroxidase GPX4 (Homo sapiens) (P36969 whole entry, looked up): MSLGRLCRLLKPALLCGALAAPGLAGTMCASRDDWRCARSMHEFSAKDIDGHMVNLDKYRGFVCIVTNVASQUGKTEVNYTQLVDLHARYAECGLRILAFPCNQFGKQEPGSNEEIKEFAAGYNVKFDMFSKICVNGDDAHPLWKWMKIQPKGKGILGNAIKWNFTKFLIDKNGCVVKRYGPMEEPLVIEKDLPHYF

Compound: CCc1ccccc1OC[C@@H](O)CN[C@H]1CCCc2ccccc21
- Potency [1]: inactive
- Potency [2]: inactive
- Potency [3]: inactive
- Potency [4]: inactive
- Potency [5]: inactive
- Potency [6]: inactive

Compound: CCN1CCN(Cc2ccc(C(=O)Nc3ccc(C)c(Oc4ccc5c(c4)CC(=O)N5)c3)cc2C(F)(F)F)CC1
- Potency [1]: inactive
- Potency [2]: inactive
- Potency [3]: inactive
- Potency [4]: inactive
- Potency [5]: inactive
- Potency [6]: inactive

Compound: COc1ccncc1C(=O)NC(=O)Nc1ccc(-c2ccccc2)c(C(F)(F)F)c1
- Potency [1]: inactive
- Potency [2]: inactive
- Potency [3]: inactive
- Potency [4]: inactive
- Potency [5]: inactive
- Potency [6]: inactive

Compound: COc1cc(O)c2c(c1)C1OC1C[C@H](O)[C@H](O)C(=O)/C=C\C[C@H](C)OC2=O (some centres undefined)
- Potency [1]: inactive
- Potency [2]: inactive
- Potency [3]: inactive
- Potency [4]: inactive
- Potency [5]: inactive
- Potency [6]: inactive

Compound: O=C(CSc1nc2ccccc2c(=O)n1-c1ccccc1)Nc1ccc2c(c1)CCC2
- Potency [1]: inactive
- Potency [2]: inactive
- Potency [3]: inactive
- Potency [4]: inactive
- Potency [5]: inactive
- Potency [6]: inactive

Compound: COc1cc(NC(=O)c2cc(C3CC3)on2)c(OC)cc1Cl
- Potency [1]: inactive
- Potency [2]: inactive
- Potency [3]: inactive
- Potency [4]: inactive
- Potency [5]: inactive
- Potency [6]: inactive

Compound: Fc1ccc(-c2cncc(CN3CCN(c4cccc5c4OCCO5)CC3)c2)cc1
- Potency [1]: inactive
- Potency [2]: inactive
- Potency [3]: inactive
- Potency [4]: inactive
- Potency [5]: inactive
- Potency [6]: inactive

Compound: O=C(NCc1ccc(OC(F)(F)F)cc1)C1c2c(F)cccc2C(=O)N1CCc1ccccn1 (centres undefined)
- Potency [1]: inactive
- Potency [2]: inactive
- Potency [3]: inactive
- Potency [4]: inactive
- Potency [5]: inactive
- Potency [6]: inactive

Compound: N#Cc1ccc2ncnc(NCCc3ccccc3)c2c1
- Potency [1]: inactive
- Potency [2]: inactive
- Potency [3]: inactive
- Potency [4]: inactive
- Potency [5]: inactive
- Potency [6]: inactive

Compound: CC(=O)NC(C)c1cnc(-c2cnc(Oc3ccc(OC(C)C)cc3)s2)s1 (centres undefined)
- Potency [1]: inactive
- Potency [2]: inactive
- Potency [3]: inactive
- Potency [4]: inactive
- Potency [5]: inactive
- Potency [6]: inactive

Compound: C/C(=C/CO)CCC1C(C)CCC2C(C)(C)CCCC12C (centres undefined)
- Potency [1]: inactive
- Potency [2]: inactive
- Potency [3]: inactive
- Potency [4]: inactive
- Potency [5]: inactive
- Potency [6]: inactive

Compound: C[C@H]1CC[C@@]2(OC1)O[C@H]1CC3[C@@H]4CC[C@@H]5C[C@@H](O[C@@H]6O[C@H](CO)[C@@H](O[C@@H]7O[C@@H](C)[C@H](O)[C@@H](O)[C@H]7O)[C@H](O)[C@H]6O[C@@H]6O[C@H](CO)[C@@H](O)[C@H](O)[C@H]6O)CC[C@]5(C)C4CC[C@]3(C)[C@H]1[C@@H]2C (some centres undefined)
- Potency [1]: inactive
- Potency [2]: inactive
- activity change, negative = inhibition [3]: 0.648% [at 11.6 µM]
- activity change, negative = thiol reactive [4]: 131% [at 11.5 µM]
- activity, negative = inhibition [5]: 2.19% [at 11.6 µM]
- redox activity (% of DA3003) [6]: -5.48% [at 11.5 µM]

Compound: CN(C)c1ccnc2sc3c(=O)n(N4CCCCCC4)cnc3c12
- Potency [1]: inactive
- Potency [2]: inactive
- Potency [3]: inactive
- Potency [4]: inactive
- Potency [5]: inactive
- Potency [6]: inactive

Compound: O=C(NC[C@H](O)CN1CCc2ccccc2C1)c1ccnc(NC2CCC2)c1
- Potency [1]: inactive
- Potency [2]: inactive
- Potency [3]: inactive
- Potency [4]: inactive
- Potency [5]: inactive
- Potency [6]: inactive

Compound: Nc1c(S(=O)(=O)c2ccccc2)c2nc3ccccc3nc2n1-c1ccc(F)cc1
- Potency [1]: 20.2 µM (active)
- Potency [2]: inactive
- Potency [3]: inactive
- Potency [4]: inactive
- Potency [6]: inactive

Compound: Cc1noc(C)c1-c1cc(O)cc(C(O)c2ccccc2)c1 (centres undefined)
- Potency [1]: inactive
- Potency [2]: inactive
- Potency [3]: inactive
- Potency [4]: inactive
- Potency [5]: inactive
- Potency [6]: inactive

Compound: C=C1CCC2C(C)(C)CCCC2(C)C1CC/C(C)=C\CO (centres undefined)
- Potency [1]: inactive
- Potency [2]: inactive
- Potency [3]: inactive
- Potency [4]: inactive
- Potency [5]: inactive
- Potency [6]: inactive

Compound: COc1ccc(CCO[C@@H]2O[C@H](CO[C@H]3OC[C@](O)(CO)[C@H]3O)[C@@H](OC(=O)/C=C/c3ccc(O)c(O)c3)[C@H](O[C@@H]3O[C@@H](C)[C@H](O)[C@@H](O)[C@H]3O)[C@H]2O)cc1OC
- Potency [1]: inactive
- Potency [2]: inactive
- Potency [3]: inactive
- Potency [4]: 1.58 µM (active)
- Potency [5]: inactive
- Potency [6]: inactive

Compound: CC(C)(C)c1ccc(NC(=O)N2CCN(c3ncccc3Cl)CC2)cc1
- Potency [1]: inactive
- Potency [2]: inactive
- Potency [3]: inactive
- Potency [4]: inactive
- Potency [5]: inactive
- Potency [6]: inactive

Compound: CC1CC(=O)C2=C(C1)C1OC1C1(O)C2C(=O)c2cccc(O)c2C1O (centres undefined)
- Potency [1]: inactive
- Potency [2]: inactive
- Potency [3]: inactive
- Potency [4]: 6.56 µM (active)
- Potency [5]: inactive
- Potency [6]: inactive

Compound: O=C(NCc1ccccc1)c1ccc2c(=O)n(-c3cccc(C(F)(F)F)c3)c(=S)[nH]c2c1
- Potency [1]: inactive
- Potency [2]: inactive
- Potency [3]: inactive
- Potency [4]: inactive
- Potency [5]: inactive
- Potency [6]: inactive

Compound: COc1ccc2[nH]c(=O)c3c(c2c1)OC(C)(C)C=C3
- Potency [1]: inactive
- Potency [2]: inactive
- Potency [3]: inactive
- Potency [4]: inactive
- Potency [5]: inactive
- Potency [6]: inactive

Compound: Cn1c(=O)c(F)c(Nc2ccc(I)cc2F)c2c(=O)n(CC(O)CO)cnc21 (centres undefined)
- Potency [1]: inactive
- Potency [2]: inactive
- Potency [3]: inactive
- Potency [4]: inactive
- Potency [5]: inactive
- Potency [6]: inactive

Compound: CCC(CC)(NC(=O)C(C)C)C(=O)N[C@@H](CCCN=C(N)N)C(=O)NC1(C(=O)NC(c2ccc(F)cc2)c2ccc(F)cc2)CCCC1
- Potency [1]: inactive
- Potency [2]: inactive
- Potency [3]: inactive
- Potency [4]: inactive
- Potency [5]: inactive
- Potency [6]: inactive

Compound: Cc1cnn(-c2ccccc2)c1NC(=O)COCc1ccccc1
- Potency [1]: inactive
- Potency [2]: inactive
- Potency [3]: inactive
- Potency [4]: inactive
- Potency [5]: inactive
- Potency [6]: inactive

Compound: C/C=C/CCC1Cc2cc(O)c(CCCC)c(O)c2C(=O)O1 (centres undefined)
- Potency [1]: inactive
- Potency [2]: inactive
- Potency [3]: inactive
- Potency [4]: inactive
- Potency [5]: inactive
- Potency [6]: inactive

Compound: C=C1CC2OC(=O)C(=C)C2C(OC(=O)/C(C)=C\C)CC2(C)OC1=CC2=O (centres undefined)
- Potency [1]: inactive
- Potency [2]: inactive
- Potency [3]: inactive
- Potency [4]: inactive
- Potency [5]: inactive
- Potency [6]: inactive

Compound: C/C=C(/C)C(=O)OC1CC(C)(C)CC2C3=CCC4C5(C)CCC(O[C@@H]6O[C@H](C(=O)O)[C@@H](O)[C@H](O)[C@H]6O[C@@H]6O[C@H](CO)[C@H](O)[C@H](O[C@@H]7OC[C@H](O)[C@H](O)[C@H]7O[C@@H]7O[C@H](CO)[C@@H](O)[C@H](O)[C@H]7O)[C@H]6O)C(C)(C)C5CCC4(C)C3(C)C(O)C(O)C12CO (some centres undefined)
- activity, negative = inhibition [1]: -3.11% [at 9.52 µM]
- activity change, negative = inhibition [2]: -1.81% [at 9.73 µM]
- activity change, negative = inhibition [3]: 1.87% [at 11.6 µM]
- activity change, negative = thiol reactive [4]: 199% [at 11.5 µM]
- activity, negative = inhibition [5]: 4.03% [at 11.6 µM]
- redox activity (% of DA3003) [6]: 15.7% [at 11.5 µM]

Compound: CC1=CC2/C=C(\C)CCC3OC(C)(C)OC3CCC(=O)C23C(=O)NC(CC(C)C)C3C1C (centres undefined)
- Potency [1]: inactive
- Potency [2]: inactive
- Potency [3]: inactive
- Potency [4]: inactive
- Potency [5]: inactive
- Potency [6]: inactive

Compound: O=C(Nc1cnc(Cl)nc1)c1ccc(F)c(F)c1
- Potency [1]: inactive
- Potency [2]: inactive
- Potency [3]: inactive
- Potency [4]: inactive
- Potency [5]: inactive
- Potency [6]: inactive
